PubChem BioAssay AID1259412 (Laboratorio de Genomica e Expressao (LGE), UNICAMP, 2018)
Calls of active or inactive are those of the source. How the calls were made is not given here.

tested on: not listed separately; assay: alternative oxidase inhibition and growth effect – profiling panel (AID 1259412); details: AOX-dependent respiration, measured here: O2 uptake, control condition (no AOX), at 500 µM, stronger effect = lower value

Compound | O2 uptake (% of control)
COc1cccc(C(=O)Nc2cccc(OCc3ccccc3)c2)c1 | 91.3%
COc1cc(NC(=O)c2cccc(C#N)c2)cc(OC)c1OC | 104%
Cc1cccc(C(=O)NCc2ccc3c(c2)OCO3)c1 | 99%
O=C(Nc1cccc(Br)c1)c1cccc(Br)c1 | 81%
O=C(Nc1cccc(Br)c1)c1cccc(I)c1 | 89.6%
Cc1cccc(C(=O)Nc2ccc(N3CCOCC3)cc2)c1 | 96.2%
O=C(Nc1cccc([N+](=O)[O-])c1)c1ccccc1 | 95.6%
COc1cc(NC(=O)c2cccc(Cl)c2)cc(OC)c1OC | 97.8%
N#Cc1cccc(C(=O)Nc2ccccc2)c1 | 105%
O=C(Nc1cccc(Br)c1)c1ccccc1 | 88.5%
COc1cccc(C(=O)Nc2ccccc2C(N)=O)c1 | 93.7%
O=C(Nc1cccc(F)c1)c1cccc(I)c1 | 76%
COc1cc(NC(=O)c2cccc(C)c2)cc(OC)c1OC | 83.6%
O=C(Nc1cccc(C(F)(F)F)c1)c1cccc(F)c1 | 83%
O=C(Nc1cccc([N+](=O)[O-])c1)c1cccc(F)c1 | 92.7%
O=C(Nc1cccc(Cl)c1)c1cccc(Br)c1 | 85%
O=C(Nc1cccc(I)c1)c1ccccc1 | 78.6%
O=C(Nc1cccc(OCc2ccccc2)c1)c1cccc(I)c1 | 100%
O=C(Nc1cccc(NC(=O)c2cccc(I)c2)c1)c1cccc(I)c1 | 106%
O=C(Nc1cccc(C(F)(F)F)c1)c1ccccc1 | 84%

Compound | O2 uptake (% of control)
COc1cccc(C(=O)Nc2cccc(I)c2)c1 | 92.5%
O=C(Nc1cccc(OCc2ccccc2)c1)c1cccc(F)c1 | 97.4%
O=C(Nc1cccc(C(F)(F)F)c1)c1cccc(I)c1 | 82.2%
O=C(Nc1ccc(N2CCOCC2)cc1)c1cccc(F)c1 | 104%
NC(=O)c1ccccc1NC(=O)c1ccccc1I | 112%
O=C(Nc1cccc(Cl)c1)c1cccc(I)c1 | 80.5%
O=C(Nc1cccc(NC(=O)c2cccc(F)c2)c1)c1cccc(F)c1 | 97%
O=C(Nc1cccc(Cl)c1)c1cccc(F)c1 | 78.3%
O=C(Nc1cccc(OCc2ccccc2)c1)c1cccc(Br)c1 | 107%
O=C(Nc1cccc(Cl)c1)c1ccccc1 | 88%
O=C(Nc1ccccc1)c1cccc(F)c1 | 103%
O=C(Nc1cccc(F)c1)c1cccc(Br)c1 | 73.7%
COc1cc(NC(=O)c2cccc(F)c2)cc(OC)c1OC | 93.1%
Cc1cccc(C(=O)Nc2ccccc2)c1 | 103%
Cc1cccc(C(=O)Nc2cccc([N+](=O)[O-])c2)c1 | 98.8%
O=C(Nc1cccc(C(F)(F)F)c1)c1cccc(Cl)c1 | 93.2%
N#Cc1cccc(C(=O)Nc2cccc(F)c2)c1 | 103%
COc1cc(NC(=O)c2cccc(Br)c2)cc(OC)c1OC | 90%
COc1cc(NC(=O)c2ccccc2)cc(OC)c1OC | 95.8%

tested on: alternative oxidase (AOX); assay: as above; details: AOX-dependent respiration, at 500 µM, stronger effect = lower value

Compound | O2 uptake (% of control)
COc1cccc(C(=O)Nc2cccc(OCc3ccccc3)c2)c1 | 79% (active)
COc1cc(NC(=O)c2cccc(C#N)c2)cc(OC)c1OC | 91.5% (inactive)
Cc1cccc(C(=O)NCc2ccc3c(c2)OCO3)c1 | 25.8% (active)
O=C(Nc1cccc(Br)c1)c1cccc(Br)c1 | 16.5% (active)
O=C(Nc1cccc(Br)c1)c1cccc(I)c1 | 20.2% (active)
Cc1cccc(C(=O)Nc2ccc(N3CCOCC3)cc2)c1 | 84.8% (inactive)
O=C(Nc1cccc([N+](=O)[O-])c1)c1ccccc1 | 36% (active)
COc1cc(NC(=O)c2cccc(Cl)c2)cc(OC)c1OC | 81.5% (active)
N#Cc1cccc(C(=O)Nc2ccccc2)c1 | 69.6% (active)
O=C(Nc1cccc(Br)c1)c1ccccc1 | 15.7% (active)
COc1cccc(C(=O)Nc2ccccc2C(N)=O)c1 | 76.2% (inactive)
O=C(Nc1cccc(F)c1)c1cccc(I)c1 | 23.7% (active)
COc1cc(NC(=O)c2cccc(C)c2)cc(OC)c1OC | 66.4% (active)
O=C(Nc1cccc(C(F)(F)F)c1)c1cccc(F)c1 | 13.8% (active)
O=C(Nc1cccc([N+](=O)[O-])c1)c1cccc(F)c1 | 44.8% (active)
O=C(Nc1cccc(Cl)c1)c1cccc(Br)c1 | 15% (active)
O=C(Nc1cccc(I)c1)c1ccccc1 | 17.3% (active)
O=C(Nc1cccc(OCc2ccccc2)c1)c1cccc(I)c1 | 51.2% (active)
O=C(Nc1cccc(NC(=O)c2cccc(I)c2)c1)c1cccc(I)c1 | 89% (active)
O=C(Nc1cccc(C(F)(F)F)c1)c1ccccc1 | 16.8% (active)

Compound | O2 uptake (% of control)
COc1cccc(C(=O)Nc2cccc(I)c2)c1 | 23% (active)
O=C(Nc1cccc(OCc2ccccc2)c1)c1cccc(F)c1 | 41.2% (active)
O=C(Nc1cccc(C(F)(F)F)c1)c1cccc(I)c1 | 17.5% (active)
O=C(Nc1ccc(N2CCOCC2)cc1)c1cccc(F)c1 | 86.3% (inactive)
NC(=O)c1ccccc1NC(=O)c1ccccc1I | 84.5% (inactive)
O=C(Nc1cccc(Cl)c1)c1cccc(I)c1 | 15.4% (active)
O=C(Nc1cccc(NC(=O)c2cccc(F)c2)c1)c1cccc(F)c1 | 51.3% (active)
O=C(Nc1cccc(Cl)c1)c1cccc(F)c1 | 24.6% (active)
O=C(Nc1cccc(OCc2ccccc2)c1)c1cccc(Br)c1 | 88.7% (active)
O=C(Nc1cccc(Cl)c1)c1ccccc1 | 21.5% (active)
O=C(Nc1ccccc1)c1cccc(F)c1 | 61.8% (active)
O=C(Nc1cccc(F)c1)c1cccc(Br)c1 | 28.7% (active)
COc1cc(NC(=O)c2cccc(F)c2)cc(OC)c1OC | 98.7% (inactive)
Cc1cccc(C(=O)Nc2ccccc2)c1 | 42.3% (active)
Cc1cccc(C(=O)Nc2cccc([N+](=O)[O-])c2)c1 | 34.3% (active)
O=C(Nc1cccc(C(F)(F)F)c1)c1cccc(Cl)c1 | 15.8% (active)
N#Cc1cccc(C(=O)Nc2cccc(F)c2)c1 | 53.5% (active)
COc1cc(NC(=O)c2cccc(Br)c2)cc(OC)c1OC | 63.6% (active)
COc1cc(NC(=O)c2ccccc2)cc(OC)c1OC | 61.1% (active)
